This is part of a sample that, as a whole, favours compounds with a hit. Of some 79,000 tested, about 15% had one in any assay. The source made the active and inactive calls. No stated cut-off is given here; in the data, active means growth inhibition above about 70%; inactive means the rest.
How the values were obtained:
[1] = NCI Yeast Anticancer Drug Screen. Data for the wt1 strain (AID 149);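 further: 0% = growth of vehicle-treated wt1 cultures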; conditions: S. cerevisiae wt1 strain (SPY 50644) growth inhibition, stronger effect = higher value
Outline: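 Vehicle-normalised growth inhibition; strain wt1; compound exposure.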

[2] = NCI Yeast Anticancer Drug Screen. Data for the rad50EPP+ strain (AID 151);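 further: 0% = growth of vehicle-treated control cultures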; conditions: S. cerevisiae rad50 mutant strain, stronger effect = higher value
Outline: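 One strain with a rad50 alteration (rad50EPP+) was compound-treated, its growth then compared to that of vehicle controls.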

[3] = NCI Yeast Anticancer Drug Screen. Data for the mgt1 strain (AID 153); conditions: S. cerevisiae mgt1 mutant growth inhibition, stronger effect = higher value
Outline: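 After exposure of the mgt1 yeast mutant to compound, growth was measured and reported as inhibition compared with vehicle controls.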

[4] = NCI Yeast Anticancer Drug Screen. Data for the rad50 strain (AID 155);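 further: 0% = growth of vehicle-only cultures of the same strain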; conditions: S. cerevisiae rad50 strain growth inhibition, stronger effect = higher value
Outline: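 A DNA repair-deficient yeast mutant serves as the test organism; compound-induced growth inhibition is calculated against vehicle-treated cells.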

[5] = NCI Yeast Anticancer Drug Screen. Data for the mec2-1 strain (AID 157); conditions: S. cerevisiae mec2-1 strain, stronger effect = higher value
Outline: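 Test agents were screened against the mec2-1 yeast strain, with defined DNA repair or cell cycle alteration. Growth was scored as inhibition against vehicle-only controls.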

[6] = NCI Yeast Anticancer Drug Screen. Data for the rad14 strain (AID 159);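 further: 0% = growth of vehicle-treated control cultures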; conditions: S. cerevisiae rad14 strain growth inhibition, stronger effect = higher value
Outline: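 Vehicle-treated cultures served as the baseline for growth inhibition of a DNA repair-mutant yeast strain exposed to each compound.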

[7] = NCI Yeast Anticancer Drug Screen. Data for the sgs1 mgt1 strain (AID 161);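 further: 0% = growth of cultures given vehicle only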; conditions: S. cerevisiae sgs1 mgt1 strain, stronger effect = higher value
Outline: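 Genetically altered yeast, compound exposure, growth inhibition relative to vehicle.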

[8] = NCI Yeast Anticancer Drug Screen. Data for the CLN2oe strain (AID 163);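 further: 0% = growth of vehicle-only control cultures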; conditions: S. cerevisiae CLN2oe strain, stronger effect = higher value
Outline: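 Here, growth inhibition in a cell-cycle-altered yeast strain after compound exposure was quantified against vehicle control growth.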

[9] = NCI Yeast Anticancer Drug Screen. Data for the cln2 rad14 strain (AID 165);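 further: 0% = growth equal to vehicle treated cultures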; conditions: S. cerevisiae cln2 rad14 strain, stronger effect = higher value
Outline: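 Growth of compound-exposed yeast (cln2 rad14 genotype) measured and expressed as inhibition relative to vehicle.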

[10] = NCI Yeast Anticancer Drug Screen. Data for the bub3 strain (AID 167); conditions: S. cerevisiae bub3 mutant strain, stronger effect = higher value
Outline: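 Inhibition values come from growth of compound-treated mutant yeast normalised to vehicle-treated controls.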

[11] = NCI Yeast Anticancer Drug Screen. Data for the wt2 strain (AID 169);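 further: 0% = growth of vehicle-treated yeast cultures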; conditions: S. cerevisiae wt2 strain growth inhibition, stronger effect = higher value
Outline: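 Genetically defined yeast strains from a DNA-repair/cell-cycle panel were used. Compound-exposed yeast growth was measured, and the inhibition was calculated relative to vehicle treatment.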

[12] = NCI Yeast Anticancer Drug Screen. Data for the mlh1 strain (AID 171);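 further: 0% = growth of vehicle-treated control cultures of the same strain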; conditions: S. cerevisiae mlh1 strain growth inhibition, stronger effect = higher value
Outline: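 Here the genetically defined yeast mutant is grown with each compound, and the extent to which its growth falls below that of vehicle-exposed cells is reported.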

[13] = NCI Yeast Anticancer Drug Screen. Data for the sgs1 strain (AID 173);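 further: 0% = growth of vehicle-only control cultures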; conditions: S. cerevisiae sgs1 mutant, stronger effect = higher value
Outline: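 Relative growth inhibition, referenced to vehicle, was determined in a yeast strain with a defined alteration affecting DNA damage repair or cell cycle control after compound exposure.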

[14] = NCI Yeast Anticancer Drug Screen. Data for the mlh1 rad18 strain (AID 175); conditions: S. cerevisiae mlh1 rad18 strain growth inhibition, stronger effect = higher value
Outline: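 In this whole-cell yeast screen, a strain with altered DNA damage repair is challenged with compound, and its growth is measured against matched vehicle-treated controls.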

[15] = NCI Yeast Anticancer Drug Screen. Data for the rad18 strain (AID 177); conditions: S. cerevisiae rad18 mutant growth inhibition, stronger effect = higher value
Outline: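 Screen uses a yeast strain with a defined lesion in DNA damage repair; compound effect is read as loss of growth compared to untreated vehicle cultures.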

[16] = at 5.0 µM (retest, dose inferred, filed as 0.5)
[17] = at 50.0 µM (retest, dose inferred, filed as 5.0)

Measured: growth inhibition

O=C1CSC(c2cccc(Cl)c2)N1c1ccc(-c2ccc(-n3c(-c4ccccc4)nc4ccccc4c3=O)cc2)cc1 (stereo not drawn)
active: [7]; [17] 83% | [10]; [17] 85% | [10]; at 50.0 µM 86.8% | [14]; [17] 85% | [14]; at 50.0 µM 85.1%
inactive: [1]; at 1.2 µM 1% | [1]; at 3.7 µM 1% | [1]; at 11.0 µM -1% | [1]; at 33.0 µM -4% | [1]; at 100.0 µM -3% | [2]; at 1.2 µM -1% | [2]; at 3.7 µM 4% | [2]; at 11.0 µM 8% | [2]; at 33.0 µM 9% | [2]; at 100.0 µM -4% | [3]; at 1.2 µM 1% | [3]; at 3.7 µM 2% | [3]; at 11.0 µM 3% | [3]; at 33.0 µM 25% | [3]; at 100.0 µM 60% | [4]; at 1.2 µM 2% | [4]; at 3.7 µM 6% | [4]; [16] -2% | [4]; at 11.0 µM 7% | [4]; at 33.0 µM 15% | [4]; [17] 61% | [4]; at 50.0 µM 66.8% | [4]; at 100.0 µM 22% | [5]; at 1.2 µM 3% | [5]; at 3.7 µM 4% | [5]; [16] -9% | [5]; at 11.0 µM 6% | [5]; at 33.0 µM 9% | [5]; [17] -26% | [5]; at 50.0 µM 68.5% | [5]; at 100.0 µM 16% | [6]; at 1.2 µM 7% | [6]; at 3.7 µM 9% | [6]; at 11.0 µM 15% | [6]; at 33.0 µM 32% | [6]; at 100.0 µM 47% | [7]; [16] 8% | [7]; at 50.0 µM 43.2% | [8]; at 1.2 µM 13% | [8]; at 3.7 µM 11% | [8]; at 11.0 µM 15% | [8]; at 33.0 µM 15% | [8]; at 100.0 µM 11% | [9]; [16] 31% | [9]; [17] 46% | [9]; at 50.0 µM 41.6% | [10]; at 1.2 µM 5% | [10]; at 3.7 µM 4% | [10]; [16] 10% | [10]; at 11.0 µM 6% | [10]; at 33.0 µM 8% | [10]; at 100.0 µM 29% | [11]; at 1.2 µM 0% | [11]; at 3.7 µM -2% | [11]; at 11.0 µM 0% | [11]; at 33.0 µM 15% | [11]; at 100.0 µM 39% | [12]; at 1.2 µM 1% | [12]; at 3.7 µM 5% | [12]; at 11.0 µM 7% | [12]; at 33.0 µM 24% | [12]; at 100.0 µM 42% | [13]; at 1.2 µM 0% | [13]; at 3.7 µM 2% | [13]; at 11.0 µM 10% | [13]; at 33.0 µM 39% | [13]; at 100.0 µM 57% | [14]; [16] 5% | [15]; at 1.2 µM 0% | [15]; at 3.7 µM 3% | [15]; at 11.0 µM 14% | [15]; at 33.0 µM 22% | [15]; at 100.0 µM 31%

Reference: PubChem BioAssay (NCI)
